The results in this text go back to PubChem BioAssay (NCATS).

Values joined by “and” are separate entries in the source; they are usually repeats but may differ in a detail not shown here. Identical values can stand only once. Results filed as inconclusive are left out. A number with no mark means an inactive call. Active and inactive are the calls of the source. Unless noted, the call rests on the fitted dose curve; in most records, active means well fitted curve in the direction sought with a large enough effect; inconclusive means small, poorly fitted or top-dose-only effect, or another doubt; inactive means no such curve, though single readings can be large; an effect the other way counts as inactive or inconclusive.

Assay [1] addresses Calcium and integrin-binding protein 1 (Homo sapiens) (UniProt Q99828). As to the kind of experiment: Primary qHTS for Identification of Calcium Integrin Binding Protein 1 (CIB1) Competitor (AID 1508620). Further: top concentration of the series differs between compounds. In short, it runs like this: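 Fluorescence polarization competition: GST-tagged CIB1 (1 uM final) preincubated with compound 15 min at room temperature, then FITC-labelled alphaIIb peptide (100 nM final) added. After 15 min at room temperature, polarization read at Ex 480/Em 540.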
In general terms: In qHTS, concentration-response curves come from the screen itself.

Assay [2] is described as follows: Primary qHTS for small molecule stabilizers of the endoplasmic reticulum resident proteome: Secreted ER Calcium Modulated Protein (SERCaMP) assay (AID 1508630). Further: potency means the concentration at half of the fitted maximal effect. The procedure, abridged: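 GLuc-SERCaMP-expressing SH-SY5Y cells, pretreated 16 h with compound, are challenged with thapsigargin to empty ER calcium stores; after 4 h, coelenterazine is added directly to the medium and luminescence is imaged.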

Assay [3] has as its target Cytochrome P450 2D6 (Homo sapiens) (UniProt P10635). As to the kind of experiment: Cytochrome P450 family 2 subfamily D member 6 (CYP2D6) small molecule antagonists: luciferase biochemical (cell-free) qHTS assay (AID 1645840; active means well fitted curve in the direction sought with a large enough effect in the repeat runs; an effect the other way counts as inactive or inconclusive; further: nearly all actives have a fitted effect of over 55% in size; further: potency means the concentration at half of the fitted maximal effect). In short, it runs like this: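 P450-Glo luminescent screen: recombinant CYP2D6 enzyme–proluciferin substrate mix preincubated with compound 10 min at room temperature, then NADPH regeneration added for 1 h at room temperature. Detection reagent added for 20 min; luciferin light read as relative luminescence units.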

In assay [4] the target is Cytochrome P450 2C9 (Homo sapiens) (UniProt P11712). The experiment in a line: Cytochrome P450 family 2 subfamily C member 9 (CYP2C9) small molecule antagonists: luciferase biochemical (cell-free) qHTS assay (AID 1645842; active means well fitted curve in the direction sought with a large enough effect in the repeat runs; an effect the other way counts as inactive or inconclusive; further: nearly all actives have a fitted effect of over 55% in size; further: potency means the concentration at half of the fitted maximal effect). The procedure, abridged:
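Luminescence, after 20 min with luciferin detection reagent, reflected CYP2C9 turnover during a 1 h NADPH-driven reaction at 37C. Enzyme-substrate mix contained 0.4% bovine serum albumin and was preincubated with compound 10 min at room temperature.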

Assay [5] can be described thus: Primary qHTS for inhibitors of nuclear receptor binding SET domain protein 2 (NSD2) in an isogenic RCH-ACV NSD2 p.E1099K mutant (9B) (AID 1645876). Further: nearly all actives have a fitted effect of over 70% in size. Further: potency means the concentration at half of the fitted maximal effect.

Sequence of Cytochrome P450 2C9 (Homo sapiens) (P11712 whole entry, looked up): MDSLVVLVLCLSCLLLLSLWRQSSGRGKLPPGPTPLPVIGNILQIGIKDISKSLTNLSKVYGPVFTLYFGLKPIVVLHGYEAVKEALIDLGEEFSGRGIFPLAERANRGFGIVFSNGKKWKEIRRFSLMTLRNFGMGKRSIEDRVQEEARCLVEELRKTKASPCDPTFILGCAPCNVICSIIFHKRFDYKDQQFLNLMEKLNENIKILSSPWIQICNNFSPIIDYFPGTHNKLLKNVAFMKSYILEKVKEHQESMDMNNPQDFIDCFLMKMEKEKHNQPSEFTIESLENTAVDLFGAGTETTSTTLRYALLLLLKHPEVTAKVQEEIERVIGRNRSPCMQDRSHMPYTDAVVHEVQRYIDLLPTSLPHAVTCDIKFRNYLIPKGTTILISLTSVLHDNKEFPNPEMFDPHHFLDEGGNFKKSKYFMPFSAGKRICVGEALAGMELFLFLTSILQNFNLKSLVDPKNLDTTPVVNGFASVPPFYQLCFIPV
Sequence of Cytochrome P450 2D6 (Homo sapiens) (P10635 whole entry, looked up): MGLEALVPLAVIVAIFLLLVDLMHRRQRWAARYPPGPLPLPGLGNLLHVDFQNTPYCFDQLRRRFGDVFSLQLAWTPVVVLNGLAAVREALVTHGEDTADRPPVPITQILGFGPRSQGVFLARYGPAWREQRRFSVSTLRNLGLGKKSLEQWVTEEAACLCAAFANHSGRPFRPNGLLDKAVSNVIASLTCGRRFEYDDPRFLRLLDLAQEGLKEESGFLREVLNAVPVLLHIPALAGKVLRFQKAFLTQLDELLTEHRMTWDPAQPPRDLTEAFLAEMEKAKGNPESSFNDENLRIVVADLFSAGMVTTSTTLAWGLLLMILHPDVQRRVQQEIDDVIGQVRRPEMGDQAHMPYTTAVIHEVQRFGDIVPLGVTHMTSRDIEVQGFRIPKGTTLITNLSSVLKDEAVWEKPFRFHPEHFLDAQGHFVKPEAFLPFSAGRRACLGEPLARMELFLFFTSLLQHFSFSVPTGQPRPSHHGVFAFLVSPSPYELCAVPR
Sequence of Calcium and integrin-binding protein 1 (Homo sapiens) (Q99828 whole entry, looked up): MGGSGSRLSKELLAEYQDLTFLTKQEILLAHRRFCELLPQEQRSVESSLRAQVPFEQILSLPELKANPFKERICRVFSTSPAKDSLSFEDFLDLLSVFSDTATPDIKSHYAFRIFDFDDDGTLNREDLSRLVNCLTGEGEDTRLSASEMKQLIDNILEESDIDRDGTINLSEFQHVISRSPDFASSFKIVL

For the molecule `NC(N)=Nc1nc(CSCCC(N)=NS(N)(=O)=O)cs1`, the Potency entry in assay [1] and in assay [2] was “inactive” in each case.
`C[C@@H]1O[C@@H](O[C@H]2CC[C@@]3(C)[C@H](CC[C@@H]4[C@H]3C[C@@H](O)[C@]3(C)[C@@H](C5=CC(=O)OC5)CC[C@]43O)C2)C[C@H](O)[C@@H]1O[C@H]1C[C@H](O)[C@H](O[C@H]2C[C@H](O)[C@@H](O)[C@@H](C)O2)[C@H](C)O1` (stereo in doubt): the Potency entry in assay [1] and in assay [2] was “inactive” in each case.
As to `CC1(C)OC2CC3C4CC(F)C5=CC(=O)C=CC5(C)C4C(O)CC3(C)[C@]2(C(=O)CO)O1` (some centres undefined), the Potency entry in assay [1] and in assay [2] was “inactive” throughout.
As for `C[C@@H]1CC=CC=CC=CC=C[C@@H](O[C@@H]2O[C@H](C)[C@@H](O)[C@H](N)[C@H]2O)C[C@@H]2O[C@](O)(C[C@@H](O)C[C@@H]3O[C@@H]3C=CC(=O)O1)C[C@H](O)[C@@H]2C(=O)O`, the Potency entry in assay [1] and in assay [2] was “inactive” in each case.
As to `CN1[C@H]2CC[C@H]1CC(OC(=O)c1c[nH]c3ccccc13)C2` (some centres undefined), the Potency result in assay [1], in assay [2] and in assay [4] was “inactive” each time. Also, the Potency in assay [3] was 12 µM (active).
For `O=C(O)C1=CO[C@@H](O[C@@H]2O[C@H](CO)[C@H](O)[C@H](O)[C@H]2O)[C@@H]2C(CO)=CC[C@H]12`, the Potency entry in assay [1] and in assay [2] was “inactive” each time.
For `O=C(c1ccc(C=Cc2n[nH]c3ccccc23)cc1)N1CCNCC1`, the Potency result in assay [1] and in assay [2] was “inactive” in each case.
In the case of `CC(=O)O[C@]1(C(C)=O)CC[C@H]2[C@@H]3C=C(Cl)C4=CC(=O)[C@@H]5C[C@H]5[C@]4(C)[C@@H]3CC[C@@]21C`, the Potency result in assay [1] and in assay [2] was “inactive” throughout.
Consider `CNc1nc(-c2ccc3c(N)n[nH]c3c2)cc(N2C[C@@H](C(=O)NC3CCCCC3)CC[C@@H]2C)n1`, for which the Potency entry in assay [1] and in assay [2] was “inactive” each time.
For `O=c1[nH]c(=O)n([C@H]2C[C@@H](O)[C@@H](CO)O2)cc1C(F)(F)F`, the Potency result in assay [1] and in assay [2] was “inactive” each time.
For the molecule `COc1ccc2cc1Oc1ccc(cc1)C[C@H]1c3cc(c(OC)cc3CCN1C)Oc1c(OC)c(OC)cc3c1[C@H](C2)N(C)CC3`, the Potency result in assay [1] and in assay [2] was “inactive” each time.
On to `COc1cccc(OC)c1-c1cc(C(=O)NC2(C(=O)O)C3CC4CC(C3)CC2C4)nn1-c1ccnc2cc(Cl)ccc12` (centres undefined), for which the Potency result in assay [1] and in assay [2] was “inactive” each time.
In the case of `O=C1NC(=O)C(=Cc2ccc(-c3ccc(F)cc3O)o2)S1`, the Potency result in assay [1] and in assay [2] was “inactive” each time.
`C[C@@H](O)[C@H]1C(=O)N2C(C(=O)OCOC(=O)C(C)(C)C)=C(SC3CN(C4=NCCS4)C3)[C@H](C)[C@H]12`: the Potency result in assay [1] and in assay [2] was “inactive” in each case.
For the molecule `N#CC(=C1Nc2ccccc2S1)c1ccnc(OCc2ccc(CN3CCOCC3)cc2)n1`, the Potency result in assay [1] is “inactive”. For the same molecule, the Potency in assay [2] was 1.49 µM (active).
As to `CC1(C)C(N(O)C(=O)Nc2ccc(Cl)cc2)N(c2ccc(Cl)cc2)C(=O)N1CC(=O)NN=CC=Cc1ccc([N+](=O)[O-])o1` (centres undefined), the Potency entry in assay [1] and in assay [2] was “inactive” throughout.
For the molecule `CCOC(=O)N1CCN([N+]([O-])=NOc2cc(ON=[N+]([O-])N3CCN(C(=O)OCC)CC3)c([N+](=O)[O-])cc2[N+](=O)[O-])CC1`, the Potency result in assay [1] and in assay [2] was “inactive” throughout.
As to `COc1cc(Cl)cn2c(-c3cccc(NC4CNC4)n3)cnc12`, the Potency result in assay [1] and in assay [2] was “inactive” each time.
As to `CCCCC(C=O)NC(=O)C(CC(C)C)NC(=O)OCc1ccccc1` (centres undefined), the Potency result in assay [1] and in assay [2] was “inactive” in each case.
Turning to `Cc1ccccc1C(C(=O)NC1CCCCC1)N(C(=O)CNc1ccc(C#N)cc1)c1cccc(F)c1` (centres undefined), the Potency result in assay [1], in assay [2], in assay [3] and in assay [5] was “inactive” throughout. Also, in assay [4], the Potency was 1.34 µM (active).
As to `Cc1ccccc1C(=O)c1ccc(Nc2ccc(Br)cc2N)cc1Cl`, the Potency result in assay [1] and in assay [2] was “inactive” throughout. Also, the Potency in assay [3] is 15.1 µM (active); in assay [4], 10.7 µM (active); in assay [5], 16.6 µM (active) and 5.78 µM (active).
Regarding `Cc1cccc2c1CC[C@H](CN1CCC(c3c(Cl)cccc3Cl)CC1)C[C@@H]2O`, the Potency entry in assay [1] and in assay [2] was “inactive” in each case. In addition, the Potency in assay [3] is 2.13 µM (active); in assay [4], 9.52 µM (active); in assay [5], 10.3 µM (active).
`Cc1cnc(-c2cc(N3CCN(C(=O)CCS(C)(=O)=O)CC3)ncc2Cl)c(C)c1`: the Potency entry in assay [1], in assay [2], in assay [3] and in assay [5] was “inactive” throughout. Moreover, in assay [4], the Potency is 21.3 µM (active).
For the molecule `CN(C)c1ccc(-c2nc3ncc(Cl)c(N4CCN(CC(=O)Nc5nccs5)CC4)c3[nH]2)cc1`, the Potency result in assay [1], in assay [2] and in assay [3] was “inactive” throughout. The Potency in assay [4] is 0.536 µM (active).
As to `CN(C)c1nc(Cc2ccc(NC(=O)c3ccc(C(F)(F)F)cc3)cc2)nc(N(C)C)c1CC(=O)O`, the Potency result in assay [1], in assay [2], in assay [3], in assay [4] and in assay [5] was “inactive” each time.
Regarding `Nc1ccc(-c2ccc3ncc4ccc(=O)n(-c5cccc(C(F)(F)F)c5)c4c3c2)cn1`, the Potency entry in assay [1] and in assay [2] was “inactive” in each case. In addition, the Potency was 23.9 µM (active) in assay [3]; 2.13 µM (active) in assay [4]; 14.8 nM (active) and 23.1 nM (active) in assay [5].
For the molecule `CSc1cccc(Nc2ncc3cc(-c4c(Cl)cccc4Cl)c(=O)n(C)c3n2)c1`, the Potency entry in assay [1], in assay [2] and in assay [3] was “inactive” in each case. Further, the results for the Potency in assay [4] and in assay [5] were 4.25 µM (active) and 2.06 µM (active), respectively.
